# N-glyco inh – increase of ERlucT glycosylation luciferase signal, primary screen, N-linked glycosylation inhibitor project, D54 ERlucT cells, luminescence, set 2; D54 ERlucT glycosylation luciferase reporter, 24 h; percent of 100 nM tunicamycin response; reporter increase, % at 12.5 µM; hit rate 0.23% among 360,000;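 active means mean luciferase reporter signal, scaled so untreated is 0 and the glycosylation-blocking control 100, at or above a set limit in every replicate; inconclusive means mean reaches the limit but not every replicate does; inactive means mean below the limit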;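 further: luciferase carries N-glycosylation sites so blocking glycosylation raises the light; 0% = median of neutral control wells and 100% = median of 100 nM tunicamycin wells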
# Shn3 3UTR inh – reduction of Shn3 3'UTR firefly luciferase signal, primary screen, Schnurri-3 inhibitor project, cell-based, Clone20 osteoblasts, set 2 | Clone20 osteoblast Shn3 3'UTR firefly luciferase, 24 h | AID 588674, 2011 | inhibition, % at 12.5 µM | hit rate 0.52% among 360,000;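 active means mean inhibition of at least 75% with every replicate also reaching 75%; inconclusive means mean inhibition at least 75% but some replicate below; inactive means mean inhibition below 75%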;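 further: 0% = median of neutral control wells and 100% = pilot-screen positive control compound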
# LMP1 NFkB inh – EBV LMP1-driven NF-kappaB luciferase reporter inhibitors, primary screen, cell-based, luminescence, single point; hit rate 0.69% among 350,000; LMP1-induced NF-kappaB luciferase reporter cells; AID 504558, 2011; inhibition, % at 12.5 µM; in the data active means inhibition above about 41%; inconclusive means no clear call, values can overlap the other calls;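 further: 0% = neutral control wells and 100% = reference inhibitor control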
# HIV Env fusion – inhibitors of HIV-1 Env-driven cell-cell fusion, primary screen, HeLa-JRFL effector, CEM21 target cells, luciferase; inhibition, % at 12.3 µM; hit rate 1.1% among 360,000;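 active means mean replicate inhibition score of at least 50 and every replicate individually at or above 50; inconclusive means only one of the two criteria met; inactive means mean below 50 and not all replicates reaching 50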;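 further: 0% = plate neutral controls and 100% = maraviroc near 300 nM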
# NSD2 HMT inh – NSD2 histone methyltransferase inhibitors, primary screen, biochemical, AlphaScreen, single concentration, set 2. inhibition, % at 12.5 µM. AID 743445, 2014. Histone-lysine N-methyltransferase NSD2 (Homo sapiens), O96028. hit rate 0.54% among 310,000. NSD2 peptide methylation, 120 min; in the data active means inhibition above about 50%
# PAX8 reporter – inhibitors of PAX8-driven TPO luciferase reporter, primary screen, RMG-I cells, single concentration; SteadyGlo, 24 h; inhibition, % at 12.6 µM; hit rate 1.2% among 360,000; AID 652154, 2013;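 active means mean replicate inhibition at least 60% with every replicate also reaching 60%; inconclusive means only one of the two criteria is met; inactive means mean below 60% and not all replicates reaching 60%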;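 further: luciferase light reporting Pax8 driven TPO promoter activity; plate controls were median of neutral control wells for no effect and mitoxantrone controls for full effect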
# Starred values were filed as active, the others as inactive; i = inactive; ? = inconclusive; . = not tested or not shown; [ ] = dose if it differs, or a comment. A selection: hits, their analogues and other compounds. The true share with any hit is near 2.8%.
SMILES,N-glyco inh,Shn3 3UTR inh,LMP1 NFkB inh,HIV Env fusion,NSD2 HMT inh,PAX8 reporter
CNC[C@@H]1Oc2ccc(NS(=O)(=O)c3ccccc3)cc2CC(=O)N([C@H](C)CO)C[C@H]1C,.,.,.,10[16.7 µM],.,-6
Brc1ccc2nc(-c3ccc(CN4CCC(c5nc6ccccc6[nH]5)CC4)cc3)c(-c3ccccc3)nc2c1,.,.,.,22,.,101*
C[C@H](CO)N1C[C@H](C)[C@H](CN(C)Cc2ccc(Cl)c(Cl)c2)OCCCC[C@H](C)Oc2ccc(NC(=O)Nc3ccc(F)cc3)cc2C1=O,.,.,.,50[16.7 µM],.,64*
O=C(Nc1cc(S(=O)(=O)N2CCOCC2)ccc1Cl)c1ccncc1,1,-18,69*,18,-3,-16
Cc1sc2ncnc(N3CCN(S(=O)(=O)c4ccccc4)CC3)c2c1C,-1,94*,6,.,1,.
C=CCC[C@H](Cc1ccc(F)cc1)C(=O)OC[C@@H](C)NC(=O)[C@H](CC=C)CC(=O)NCCO,3,-10,-13,17,.,-24
COc1ccc(N2C(=O)c3ccccc3NC(=O)C2C(=O)NCCc2ccccc2F)cc1 (stereo not drawn),.,.,.,58*,.,-4
C[C@@H]1CCCCO[C@@H](CN(C)Cc2ccc(Cl)c(Cl)c2)[C@H](C)CN([C@@H](C)CO)C(=O)c2cc(NC(=O)Nc3ccccc3)ccc2O1,.,.,.,20[16.7 µM],.,86*
O=C(C[C@@H]1C=C[C@H](NC(=O)c2cccc(F)c2)[C@H](CO)O1)NCc1ccc(Oc2ccccc2)cc1,.,.,.,?,.,6
CCNC(=O)C[C@@H]1CC[C@H]2[C@H](COc3ccc(NC(=O)c4cscn4)cc3C(=O)N2C)O1,.,.,.,21[16.7 µM],.,-5
Cc1ccc(S(=O)(=O)N2CC3(O)CN(C(=O)OC(C)C)N(C(=O)OC(C)C)CC3(OC(=O)NCC3CCCCC3)C2)cc1 (stereo not drawn),-5,10,0,73*,.,0
COc1cc(N(C)C)c([N+](=O)[O-])cc1C(=O)N1CCN(Cc2ccccc2)CC1,-10,23,51*,46,11,1
C[C@@H]1CN([C@H](C)CO)C(=O)c2cc(NS(=O)(=O)c3ccc(F)cc3)ccc2O[C@@H](C)CCCCO[C@H]1CN(C)C(=O)Nc1ccc(F)cc1,.,.,.,-129[16.7 µM],.,21
Cc1nc(SCC(=O)Nc2c(C)nn(C)c2C)c2cnn(-c3ccccc3)c2n1,1,16,13,64*,1,.
CO[C@@H]1CN(C)C(=O)c2cc(NC(=O)C3CCCC3)ccc2OC[C@@H](C)N(CCC(F)(F)F)C[C@@H]1C,.,.,.,.,.,14
C=CC[C@H](O)c1ccc(O)c(F)c1,.,.,.,-14[16.7 µM],.,4
Cc1noc(C)c1S(=O)(=O)Nc1ccc2c(c1)C(=O)N([C@@H](C)CO)C[C@H](C)[C@@H](CN(C)S(=O)(=O)c1cn(C)cn1)OCCCC[C@@H](C)O2,.,.,.,-13[16.7 µM],.,1
C[C@H](CO)N1C[C@H](C)[C@H](CN(C)C(=O)C2CC2)Oc2cc(-c3ccccc3)ccc2S1(=O)=O,.,.,.,26[16.7 µM],.,.
O=C(N[C@@H]1CC[C@H](CCn2cc(Cc3ccccc3)nn2)O[C@@H]1CO)c1ccccn1,.,.,.,-27[16.7 µM],.,9
CCC(=O)Nc1ccc2c(c1)OC[C@H](C)N(CC1CCCCC1)C[C@H](C)[C@H](OC)CN(C)C2=O,.,.,.,2[16.7 µM],.,-9
NS(=O)(=O)c1ccc(Sc2nc3ccccc3s2)c([N+](=O)[O-])c1,11,.,70*,73*,4,78*
O=C(O)CN1C(=O)/C(=C\c2cccc(OCc3ccc(Cl)cc3)c2)SC1=S,2,3,25,-7,22,-2
Cc1ccc(CS(=O)(=O)c2ncc(Cl)c(C(=O)Nc3nnc(C(C)C)s3)n2)cc1,15,95*,39,7,12,28
COc1ccc2c3c(n(C)c2c1)[C@@H](CO)N(CC1CCOCC1)CC31CCN(C(C)=O)CC1,.,.,.,-3[16.7 µM],.,.
COc1ccc(NC(=O)N(C)C[C@H]2Oc3ccc(NS(=O)(=O)c4ccc(C)cc4)cc3C(=O)N([C@H](C)CO)C[C@@H]2C)cc1,.,.,.,6[16.7 µM],.,17
C=CCC[C@@H](Cc1ccc(F)cc1)C(=O)OC[C@@H](Cc1c[nH]c2ccccc12)NC(=O)[C@@H](CC=C)CC(=O)N(CCO)Cc1ccccc1,-3,-2,2,.,.,67*
CC(C)C(=O)NC(c1ccccc1)c1cc([N+](=O)[O-])c2cccnc2c1O (stereo not drawn),3,17,16,-16,0,.
CCSc1nc2ccccc2n1C(=O)/C=C/c1ccc(OC)c(OC)c1,-14,96*,82*,i,-1,64*

# Assay outcomes: PubChem, Broad Institute
